Test results: ChEMBL document CHEMBL4513216, “Probing the Open Global Health Chemical Diversity Library for Multistage-Active Starting Points for Next-Generation Antimalarials” (ACS Infect Dis, 2020)
Screen size: about 65,000 compounds; about 2,100 (3.2%) showed an effect of 50% or more. The median lay at about -52%. Many of the other results were omitted from the sample, so strong results are more common in it than they were.

system: Plasmodium falciparum; assay: Screen against P. falciparum Asexual Blood Stage (ABS), at 5uM; format: functional, Dd2; details: tested at 5 uM

Going from `O[C@H]1[C@H](n2cc(CN3CCCC3)nn2)c2ccccc2C12CCNCC2` to `OCc1cn([C@@H]2c3ccccc3C3(CCNCC3)[C@H]2O)nn1`, the INHIBITION falls from 63.2% to -114%.

Going from `Cc1cnc(C(=O)N2CCC3(CCN3Cc3ccc(F)cc3)C2)cn1` (centres undefined) to `Cc1cccc(CN2CCC3(CCN(Cc4ccccn4)C3)C2=O)c1` (centres undefined), the INHIBITION rises from -60.5% to 27.8%.

Compared with `O=C1CN(c2ccc(CNC(=O)Nc3nnc(C4CC4)s3)cc2)CCN1`, `NCC1Cc2cccc(-c3nccc(N4CCC(O)CC4)n3)c2O1` (centres undefined) is higher in INHIBITION: -5.48% for the first, 20.4% for the second.

Going from `c1cnn(CCNCCCOc2ccc3c(c2)OCO3)c1` to `Cc1cnn(CCNCCCOc2ccc3c(c2)OCO3)c1`, the INHIBITION rises from 23.5% to 50.6%.

First: Cc1cnn(CCNCC(O)COc2ccc(C#N)cc2)c1 (centres undefined)
Second: Cc1cnn(CCNCCCOc2ccc(C#N)cc2)c1
The INHIBITION of the first is lower: -106% for the first, 65.9% for the second.

First: COc1cc(CNCCn2cc(C)cn2)cc2c1OCCO2
Second: COc1cc(CNCCc2cnn(C)c2)cc2c1OCCO2
The INHIBITION of the first is higher: 58.2% for the first, -7.17% for the second.

Going from `COc1cc(CNc2cnn(C)c2)cc2c1OCCO2` to `Cc1cnn(CCCOc2ccc3c(c2)OCO3)c1`, the INHIBITION rises from -181% to -30.8%.

Compared with `Cc1cnn(CCNCCCOc2ccccc2)c1`, `NCC(=O)N1CCC(c2cccc(Oc3ccccc3)n2)CC1` is lower in INHIBITION: -13.6% for the first, -20.5% for the second.

Going from `CC(=O)c1cccc(OCC(=O)NS(=O)(=O)c2ccc(Br)s2)c1` to `COc1cccc(C(=O)C2CCCN(c3cc(C#N)ccn3)C2)c1` (centres undefined), the INHIBITION rises from -85.3% to -25.2%.

Going from `CCN(CC)S(=O)(=O)N(Cc1ccccn1)Cc1ccccc1C` to `O=S(=O)(Cc1ccccc1CN1CC[C@H](CO)[C@H](O)C1)c1ccccc1`, the INHIBITION rises from -6.79% to 16.9%.

Compared with `CC(NCC(N)=O)c1c(F)cccc1Cl` (centres undefined), `O=C1OCCN1Cc1ncnn1Cc1c(F)cccc1Cl` is lower in INHIBITION: -21.3% for the first, -76.9% for the second.

First: Cc1sc2ncnc(N3CCC(N(C)Cc4cnn(C)c4)CC3)c2c1C
Second: Cc1noc(C2CCN(C(=O)c3ccc(N(C)C)nc3)CC2)n1
The INHIBITION of the first is higher: 23.5% for the first, -27% for the second.

First: COCc1noc(CN2CCCCC2CCc2cccs2)n1 (centres undefined)
Second: COCCc1noc(C2CCCN(c3ncnc4c3CCC4)C2)n1 (centres undefined)
The INHIBITION of the first is lower: -172% for the first, -100% for the second.

Going from `O=C(O)c1cc(-c2ccncc2F)cc(S(=O)(=O)N2CCCCCC2)c1` to `O=C1CCCCCN1Cc1ncnn1Cc1c(F)cccc1Cl`, the INHIBITION rises from -154% to -29.5%.

Going from `O=C(c1ccco1)N1CCO[C@@H]2CN(CC3CC3)CC[C@@H]2C1` to `NC(=O)NCC(=O)N1C[C@@H]2CC[C@H]1CN(Cc1ccccc1)C2`, the INHIBITION rises from -65.2% to -9.53%.

First: Cc1nn(C)c(C)c1C1CCCN1C(=O)c1ccc(N(C)C)nc1 (centres undefined)
Second: Cc1noc(C2CCN(C(=O)c3ccc(C(F)(F)F)nc3)CC2)n1
The INHIBITION of the first is lower: -54.2% for the first, 57% for the second.

First: COc1c(F)cc(-c2cccc3c2OC(CN)C3)cc1F (centres undefined)
Second: COc1ccc(-c2cccc3c2OC(CN)C3)cc1F (centres undefined)
The INHIBITION of the first is lower: 35.4% for the first, 62.6% for the second.

Compared with `NCC1Cc2cc(F)cc(-c3cnccn3)c2O1` (centres undefined), `COc1cccnc1-c1ccc(F)c2c1OC(CN)C2` (centres undefined) is higher in INHIBITION: 19.1% for the first, 59.3% for the second.

Going from `COc1cc(OC)cc(-c2cccc3c2OC(CN)C3)c1` (centres undefined) to `COc1cc(-c2cccc3c2OC(CN)C3)cc(OC)c1OC` (centres undefined), the INHIBITION falls from 68.3% to 46.9%.

First: COc1cc(-c2ccc(F)c3c2OC(CN)C3)cc(OC)c1OC (centres undefined)
Second: COc1cc(-c2cccc3c2OC(CN)C3)ccc1O (centres undefined)
The INHIBITION of the first is lower: -12.8% for the first, 38% for the second.

Going from `CC(C)(C)NC(=O)CN1CCCNCC1` to `CNC(=O)C1(N2CCC[C@H]2C(=O)NC2CC2)CCCCC1`, the INHIBITION falls from -113% to -145%.

Going from `CC(=O)NCC(=O)N1Cc2nccn2CC(COc2cccnc2)C1` (centres undefined) to `COc1cccc(Cn2ncnc2CCC(C)N2CCN(C)CC2)c1` (centres undefined), the INHIBITION falls from -98.1% to -99.9%.

Compared with `CNc1cccc(C2CCCN(C(=O)Cc3ccccc3)C2)n1` (centres undefined), `NC1CCCCN(Cc2ccccc2CS(=O)(=O)c2ccccc2)C1` (centres undefined) is higher in INHIBITION: -62.3% for the first, 55.9% for the second.

First: Cc1noc(CNC(=O)C2CSCCC(=O)N2)n1 (centres undefined)
Second: Cc1noc(C2CCN(C(=O)c3ccc(NC4CC4)nc3)CC2)n1
The INHIBITION of the first is lower: -164% for the first, -9.68% for the second.

First: COc1ncc(C2(O)CCN(Cc3c(F)cccc3F)CC2)c(OC)n1
Second: Fc1cccc(Cl)c1Cn1ncnc1CSCCN1CCCC1
The INHIBITION of the first is lower: 13.1% for the first, 61.7% for the second.

First: N[C@@H]1CCN(Cc2ccccc2CS(=O)(=O)c2ccccc2)C[C@H]1O
Second: CS(=O)(=O)N1C[C@@H]2COC[C@]2(CN2CCOCC2)C1
The INHIBITION of the first is higher: -23.3% for the first, -107% for the second.

Going from `Cc1nc(N2CCC(C)CC2)ncc1-c1cc(O)nc(N2CCCC2)n1` to `CNC(=O)C1CCC2(CCN(c3nncs3)CC2)CO1` (centres undefined), the INHIBITION rises from -113% to -79.1%.
